For one sequence, binding signal results are on record in article PMC7862700, “An all-to-all approach to the identification of sequence-specific readers for epigenetic DNA modifications on cytosine”.

Holding throughout (assay): DAPPL (digital affinity profiling via proximity ligation, sequencing); 10 mM Tris-HCl pH 7.5, 50 mM NaCl, 1 mM DTT, 4% glycerol, room temperature, 30 min; GST-TFs on glutathione beads, 16-mer random dsDNA library, 0.1% formaldehyde crosslink after washing; high values mean tight binding
The target in one experiment is T1, FLI1 (Homo sapiens, UniProt Q01543 1-452).
T1 sequence: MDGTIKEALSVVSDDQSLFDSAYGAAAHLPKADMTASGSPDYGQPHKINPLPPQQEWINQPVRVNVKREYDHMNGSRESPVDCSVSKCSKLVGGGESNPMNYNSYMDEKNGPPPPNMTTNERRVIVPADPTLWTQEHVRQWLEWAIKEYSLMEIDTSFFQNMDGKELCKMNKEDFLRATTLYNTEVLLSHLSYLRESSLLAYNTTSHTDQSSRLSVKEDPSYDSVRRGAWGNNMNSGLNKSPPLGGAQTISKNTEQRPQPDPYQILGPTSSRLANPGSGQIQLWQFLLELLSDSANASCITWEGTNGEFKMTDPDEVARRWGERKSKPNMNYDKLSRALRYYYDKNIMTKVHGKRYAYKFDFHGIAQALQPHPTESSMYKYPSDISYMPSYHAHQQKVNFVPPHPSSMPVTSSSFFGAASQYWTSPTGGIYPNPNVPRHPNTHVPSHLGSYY
The settings on record: protein: recombinant; tags: N-terminal GST; dsDNA, one strand shown. The gist of the method: (§1)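 Human transcription factors fused to GST were expressed in yeast, captured on glutathione beads, given DNA barcodes and pooled with a GST-only negative control. Pools were incubated with 200 nmole of a 16-mer random double-stranded DNA library in Tris/NaCl/DTT/glycerol buffer at room temperature for 30 min. They were then washed, crosslinked with 0.1% formaldehyde, proximity-ligated (BsaI/T4 ligase, 1 h, 37 °C), PCR-amplified and sequenced on an Illumina NextSeq500. Binding signal is each 6-mer's read frequency for a factor divided by its frequency for the GST control.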

A further experiment deals with T2, ELK1 (Homo sapiens, UniProt P19419 1-428).
T2 sequence: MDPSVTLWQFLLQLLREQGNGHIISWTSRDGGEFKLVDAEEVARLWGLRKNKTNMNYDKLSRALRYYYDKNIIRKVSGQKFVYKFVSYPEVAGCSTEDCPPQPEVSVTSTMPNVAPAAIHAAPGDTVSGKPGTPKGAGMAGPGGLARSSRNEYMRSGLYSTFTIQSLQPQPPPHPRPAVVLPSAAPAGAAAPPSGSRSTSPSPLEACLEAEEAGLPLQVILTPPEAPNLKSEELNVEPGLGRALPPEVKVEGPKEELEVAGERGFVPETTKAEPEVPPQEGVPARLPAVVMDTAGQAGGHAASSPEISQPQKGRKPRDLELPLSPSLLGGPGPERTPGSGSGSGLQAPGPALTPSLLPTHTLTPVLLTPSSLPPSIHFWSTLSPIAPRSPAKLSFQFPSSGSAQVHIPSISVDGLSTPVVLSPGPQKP
The settings on record: protein: recombinant; tags: N-terminal GST; dsDNA, one strand shown. The gist of the method: as §1

For the next experiment, the target named is T3, GABPA (Homo sapiens, UniProt Q06546 1-454).
T3 sequence: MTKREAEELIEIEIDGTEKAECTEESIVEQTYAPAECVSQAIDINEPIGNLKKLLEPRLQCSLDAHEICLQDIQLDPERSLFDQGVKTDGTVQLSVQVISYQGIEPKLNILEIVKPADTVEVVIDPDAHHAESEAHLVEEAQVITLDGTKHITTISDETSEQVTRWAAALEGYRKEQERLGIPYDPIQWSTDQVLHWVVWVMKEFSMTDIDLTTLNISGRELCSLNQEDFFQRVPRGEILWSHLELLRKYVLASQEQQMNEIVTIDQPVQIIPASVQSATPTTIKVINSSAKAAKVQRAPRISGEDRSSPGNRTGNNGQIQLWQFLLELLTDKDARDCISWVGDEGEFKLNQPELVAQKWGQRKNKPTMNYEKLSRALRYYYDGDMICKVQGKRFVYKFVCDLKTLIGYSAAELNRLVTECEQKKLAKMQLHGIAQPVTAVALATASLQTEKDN
The settings on record: protein: recombinant; tags: N-terminal GST; dsDNA, one strand shown. The gist of the method:
as §1

The target in the next experiment is T4, ERG (Homo sapiens, UniProt P11308 1-479).
T4 sequence: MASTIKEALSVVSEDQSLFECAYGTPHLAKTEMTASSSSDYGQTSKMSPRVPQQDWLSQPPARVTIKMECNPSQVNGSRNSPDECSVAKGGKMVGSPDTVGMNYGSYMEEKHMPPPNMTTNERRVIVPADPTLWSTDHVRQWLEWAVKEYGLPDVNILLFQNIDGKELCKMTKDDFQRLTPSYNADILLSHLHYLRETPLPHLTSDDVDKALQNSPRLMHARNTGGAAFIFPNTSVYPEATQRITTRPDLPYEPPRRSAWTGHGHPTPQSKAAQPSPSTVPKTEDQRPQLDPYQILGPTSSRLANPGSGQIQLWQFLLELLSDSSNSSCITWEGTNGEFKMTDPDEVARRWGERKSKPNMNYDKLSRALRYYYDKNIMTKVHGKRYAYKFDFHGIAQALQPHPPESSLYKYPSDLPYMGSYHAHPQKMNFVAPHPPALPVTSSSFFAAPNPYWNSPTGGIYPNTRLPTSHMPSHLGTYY
The settings on record: protein: recombinant; tags: N-terminal GST; dsDNA, one strand shown. The essentials: as §1

The target in another experiment is ELF1 (Homo sapiens, UniProt P32519 1-619). The settings on record: protein: recombinant; tags: N-terminal GST; dsDNA, one strand shown. The essentials:
as §1

The next experiment concerns the target SPIB (Homo sapiens, UniProt Q01892 1-262). The settings on record: protein: recombinant; tags: N-terminal GST; dsDNA, one strand shown. The essentials:
as §1

For another experiment, the target named is T5, ELK3 (Homo sapiens, UniProt P41970 1-407).
T5 sequence: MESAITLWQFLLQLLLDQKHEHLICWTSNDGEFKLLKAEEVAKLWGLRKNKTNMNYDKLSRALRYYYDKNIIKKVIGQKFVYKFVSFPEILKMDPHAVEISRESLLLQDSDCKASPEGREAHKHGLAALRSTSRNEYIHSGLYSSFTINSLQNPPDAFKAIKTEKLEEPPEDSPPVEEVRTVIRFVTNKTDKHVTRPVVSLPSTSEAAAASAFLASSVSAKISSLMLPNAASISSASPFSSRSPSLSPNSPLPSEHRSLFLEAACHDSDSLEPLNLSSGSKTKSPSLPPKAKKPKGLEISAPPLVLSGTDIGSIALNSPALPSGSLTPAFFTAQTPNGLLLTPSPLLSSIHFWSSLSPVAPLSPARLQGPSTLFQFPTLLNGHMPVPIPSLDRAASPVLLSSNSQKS
As to conditions: protein: recombinant; tags: N-terminal GST; dsDNA, one strand shown. The essentials: as §1

The target of the next experiment is HSF1 (Homo sapiens, UniProt Q00613 1-529). The settings on record: protein: recombinant; tags: N-terminal GST; chain copies: 3; dsDNA, one strand shown. The gist of the method:
as §1

The next experiment concerns the target ELF4 (Homo sapiens, UniProt Q99607 1-663). As to conditions: protein: recombinant; tags: N-terminal GST; dsDNA, one strand shown. The gist of the method:
as §1

The next experiment addresses T6, ELK4 (Homo sapiens, UniProt P28324-2 1-405).
T6 sequence: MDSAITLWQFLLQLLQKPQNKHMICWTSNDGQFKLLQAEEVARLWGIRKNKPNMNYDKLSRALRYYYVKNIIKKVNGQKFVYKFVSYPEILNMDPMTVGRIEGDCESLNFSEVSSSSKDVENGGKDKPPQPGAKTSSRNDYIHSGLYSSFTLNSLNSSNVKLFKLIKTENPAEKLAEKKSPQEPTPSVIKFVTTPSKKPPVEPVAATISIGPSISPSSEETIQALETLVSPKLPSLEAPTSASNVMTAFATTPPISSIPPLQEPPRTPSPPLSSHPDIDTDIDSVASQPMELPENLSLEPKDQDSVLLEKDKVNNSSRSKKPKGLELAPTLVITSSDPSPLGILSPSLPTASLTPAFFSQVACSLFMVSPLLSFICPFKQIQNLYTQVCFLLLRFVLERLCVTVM
The settings on record: protein: recombinant; tags: N-terminal GST; dsDNA, one strand shown. The essentials: as §1

The next experiment deals with T7, ETV2 (Homo sapiens, UniProt O00321 1-342).
T7 sequence: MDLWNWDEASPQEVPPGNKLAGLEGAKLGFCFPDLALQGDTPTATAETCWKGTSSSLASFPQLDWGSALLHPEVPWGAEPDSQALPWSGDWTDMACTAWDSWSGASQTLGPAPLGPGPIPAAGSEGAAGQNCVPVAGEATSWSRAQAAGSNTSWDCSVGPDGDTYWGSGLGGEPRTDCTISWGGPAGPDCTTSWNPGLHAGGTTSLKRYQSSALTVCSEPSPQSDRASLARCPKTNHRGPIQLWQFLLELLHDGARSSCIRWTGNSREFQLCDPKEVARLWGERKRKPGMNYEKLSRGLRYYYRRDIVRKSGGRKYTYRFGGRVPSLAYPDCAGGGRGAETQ
As to conditions: protein: recombinant; tags: N-terminal GST; dsDNA, one strand shown. The gist of the method: as §1

In a further experiment the target is T8, ELF3 (Homo sapiens, UniProt P78545 1-371).
T8 sequence: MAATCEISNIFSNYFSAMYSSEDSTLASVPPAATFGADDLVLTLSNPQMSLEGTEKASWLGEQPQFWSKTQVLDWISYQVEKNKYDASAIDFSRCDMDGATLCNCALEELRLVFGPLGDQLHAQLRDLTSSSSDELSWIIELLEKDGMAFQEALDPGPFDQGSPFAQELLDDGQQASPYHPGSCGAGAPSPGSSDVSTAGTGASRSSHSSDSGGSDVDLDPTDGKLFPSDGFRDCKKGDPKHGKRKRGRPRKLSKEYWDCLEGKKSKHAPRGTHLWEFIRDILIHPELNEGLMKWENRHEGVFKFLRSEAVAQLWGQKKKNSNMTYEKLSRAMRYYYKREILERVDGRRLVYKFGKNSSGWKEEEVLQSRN
The settings on record: protein: recombinant; tags: N-terminal GST; dsDNA, one strand shown. The essentials:
as §1

Another experiment deals with ETV1 (Homo sapiens, UniProt P50549 1-477). The settings on record: protein: recombinant; tags: N-terminal GST; dsDNA, one strand shown. The gist of the method: as §1
Sequence of ETV1 (P50549 whole entry): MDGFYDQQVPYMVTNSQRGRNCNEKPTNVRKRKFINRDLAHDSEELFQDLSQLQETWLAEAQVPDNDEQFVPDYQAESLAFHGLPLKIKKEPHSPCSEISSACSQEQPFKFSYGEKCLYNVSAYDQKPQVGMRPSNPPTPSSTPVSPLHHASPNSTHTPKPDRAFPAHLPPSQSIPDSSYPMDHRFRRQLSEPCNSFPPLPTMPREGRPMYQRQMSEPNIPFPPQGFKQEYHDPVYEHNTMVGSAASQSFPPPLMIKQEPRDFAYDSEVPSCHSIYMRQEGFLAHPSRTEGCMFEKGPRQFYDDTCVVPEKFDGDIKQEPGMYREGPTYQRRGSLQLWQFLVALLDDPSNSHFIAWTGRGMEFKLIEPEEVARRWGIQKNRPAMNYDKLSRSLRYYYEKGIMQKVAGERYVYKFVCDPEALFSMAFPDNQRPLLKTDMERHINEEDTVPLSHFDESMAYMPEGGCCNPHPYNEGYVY
A further experiment has as its target T9, ETV3L (Homo sapiens, UniProt Q6ZN32 1-361).
T9 sequence: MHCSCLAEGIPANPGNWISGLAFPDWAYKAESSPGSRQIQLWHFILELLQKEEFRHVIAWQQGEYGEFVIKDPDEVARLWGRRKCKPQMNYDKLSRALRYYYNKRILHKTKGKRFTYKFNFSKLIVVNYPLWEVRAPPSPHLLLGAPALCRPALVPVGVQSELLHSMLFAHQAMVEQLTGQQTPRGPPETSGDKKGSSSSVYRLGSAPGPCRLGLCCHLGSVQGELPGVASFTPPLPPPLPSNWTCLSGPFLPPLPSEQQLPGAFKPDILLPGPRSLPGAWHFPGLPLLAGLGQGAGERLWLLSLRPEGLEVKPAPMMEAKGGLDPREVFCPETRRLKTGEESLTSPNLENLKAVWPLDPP
As to conditions: protein: recombinant; tags: N-terminal GST; dsDNA, one strand shown. The gist of the method:
as §1

A further experiment deals with T10, ETV7 (Homo sapiens, UniProt Q9Y603 1-341).
T10 sequence: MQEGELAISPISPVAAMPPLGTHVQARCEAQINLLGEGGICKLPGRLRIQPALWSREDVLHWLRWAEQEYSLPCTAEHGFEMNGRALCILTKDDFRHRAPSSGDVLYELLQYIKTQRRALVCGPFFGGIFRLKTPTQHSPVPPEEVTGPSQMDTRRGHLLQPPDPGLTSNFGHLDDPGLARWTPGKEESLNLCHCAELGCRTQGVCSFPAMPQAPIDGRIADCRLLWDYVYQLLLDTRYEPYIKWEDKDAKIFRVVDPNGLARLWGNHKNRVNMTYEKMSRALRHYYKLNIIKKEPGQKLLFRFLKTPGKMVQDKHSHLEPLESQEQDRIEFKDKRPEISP
As to conditions: protein: recombinant; tags: N-terminal GST; dsDNA, one strand shown. The gist of the method: as §1

The next experiment concerns the target T11, ETV3 (Homo sapiens, UniProt P41162-2 1-143).
T11 sequence: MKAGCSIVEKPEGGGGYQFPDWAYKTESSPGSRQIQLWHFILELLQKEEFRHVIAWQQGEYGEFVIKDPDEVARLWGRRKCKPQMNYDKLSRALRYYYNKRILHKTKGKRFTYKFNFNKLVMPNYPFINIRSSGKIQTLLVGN
As to conditions: protein: recombinant; tags: N-terminal GST; dsDNA, one strand shown. The essentials: as §1

The next experiment concerns the target ETV6 (Homo sapiens, UniProt P41212 1-452). As to conditions: protein: recombinant; tags: N-terminal GST; dsDNA, one strand shown. The gist of the method:
as §1

Sequence of HSF1 (Q00613 whole entry): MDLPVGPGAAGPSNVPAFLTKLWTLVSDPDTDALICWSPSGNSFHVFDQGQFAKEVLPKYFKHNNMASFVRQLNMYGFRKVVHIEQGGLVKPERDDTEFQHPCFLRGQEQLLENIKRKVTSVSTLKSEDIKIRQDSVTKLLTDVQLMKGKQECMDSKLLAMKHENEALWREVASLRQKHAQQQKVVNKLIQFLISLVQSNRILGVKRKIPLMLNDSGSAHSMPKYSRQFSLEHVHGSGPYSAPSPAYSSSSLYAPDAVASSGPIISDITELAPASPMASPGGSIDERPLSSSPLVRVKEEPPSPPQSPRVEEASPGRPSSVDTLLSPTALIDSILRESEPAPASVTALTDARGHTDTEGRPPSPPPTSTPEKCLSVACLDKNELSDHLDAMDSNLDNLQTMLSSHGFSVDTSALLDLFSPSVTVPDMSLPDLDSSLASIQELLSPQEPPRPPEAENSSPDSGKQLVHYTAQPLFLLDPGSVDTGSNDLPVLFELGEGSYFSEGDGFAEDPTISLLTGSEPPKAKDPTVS
Sequence of ELF1 (P32519 whole entry): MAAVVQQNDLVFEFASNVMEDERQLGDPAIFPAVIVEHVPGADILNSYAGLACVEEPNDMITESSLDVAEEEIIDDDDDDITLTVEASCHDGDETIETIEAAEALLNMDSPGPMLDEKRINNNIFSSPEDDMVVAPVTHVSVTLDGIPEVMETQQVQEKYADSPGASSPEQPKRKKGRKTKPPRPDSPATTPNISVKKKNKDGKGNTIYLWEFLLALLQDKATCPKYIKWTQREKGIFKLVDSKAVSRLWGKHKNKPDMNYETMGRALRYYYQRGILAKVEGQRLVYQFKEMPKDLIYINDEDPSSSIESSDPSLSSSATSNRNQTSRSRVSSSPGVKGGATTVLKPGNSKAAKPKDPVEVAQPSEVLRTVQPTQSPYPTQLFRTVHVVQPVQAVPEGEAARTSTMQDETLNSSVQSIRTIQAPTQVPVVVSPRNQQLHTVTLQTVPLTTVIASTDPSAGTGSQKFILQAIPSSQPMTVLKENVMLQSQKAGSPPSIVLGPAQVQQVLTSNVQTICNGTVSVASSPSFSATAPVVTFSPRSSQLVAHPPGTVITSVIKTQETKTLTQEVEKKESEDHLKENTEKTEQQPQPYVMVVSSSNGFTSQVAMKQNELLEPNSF
Sequence of ELF4 (Q99607 whole entry): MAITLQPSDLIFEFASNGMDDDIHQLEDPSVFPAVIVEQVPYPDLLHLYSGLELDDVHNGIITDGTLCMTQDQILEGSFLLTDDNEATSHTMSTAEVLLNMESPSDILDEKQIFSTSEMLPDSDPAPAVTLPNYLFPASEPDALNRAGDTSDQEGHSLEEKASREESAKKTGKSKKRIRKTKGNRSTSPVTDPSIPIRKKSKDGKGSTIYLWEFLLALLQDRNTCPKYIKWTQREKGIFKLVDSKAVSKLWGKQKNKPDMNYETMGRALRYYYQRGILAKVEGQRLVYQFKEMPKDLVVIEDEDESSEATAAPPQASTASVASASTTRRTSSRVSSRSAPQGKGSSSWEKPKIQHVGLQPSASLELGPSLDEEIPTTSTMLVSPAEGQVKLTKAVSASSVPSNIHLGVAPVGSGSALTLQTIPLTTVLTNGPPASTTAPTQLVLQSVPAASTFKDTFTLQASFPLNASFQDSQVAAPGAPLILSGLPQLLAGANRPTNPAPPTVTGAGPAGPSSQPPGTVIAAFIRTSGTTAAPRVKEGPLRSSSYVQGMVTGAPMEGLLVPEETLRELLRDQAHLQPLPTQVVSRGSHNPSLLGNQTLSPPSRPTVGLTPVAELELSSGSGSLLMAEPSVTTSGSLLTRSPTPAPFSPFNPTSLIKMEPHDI
Sequence of ETV6 (P41212 whole entry): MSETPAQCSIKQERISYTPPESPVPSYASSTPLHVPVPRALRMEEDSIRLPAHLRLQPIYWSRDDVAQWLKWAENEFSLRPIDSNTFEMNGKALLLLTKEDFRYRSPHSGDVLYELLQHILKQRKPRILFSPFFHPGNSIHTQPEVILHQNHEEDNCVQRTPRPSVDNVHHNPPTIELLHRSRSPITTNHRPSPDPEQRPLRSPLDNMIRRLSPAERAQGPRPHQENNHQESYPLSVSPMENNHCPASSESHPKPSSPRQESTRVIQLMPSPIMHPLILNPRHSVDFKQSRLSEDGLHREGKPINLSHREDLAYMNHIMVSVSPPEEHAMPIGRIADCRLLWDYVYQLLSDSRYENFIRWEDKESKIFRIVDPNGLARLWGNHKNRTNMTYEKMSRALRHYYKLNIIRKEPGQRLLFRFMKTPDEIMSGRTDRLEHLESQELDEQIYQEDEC
Sequence of SPIB (Q01892 whole entry): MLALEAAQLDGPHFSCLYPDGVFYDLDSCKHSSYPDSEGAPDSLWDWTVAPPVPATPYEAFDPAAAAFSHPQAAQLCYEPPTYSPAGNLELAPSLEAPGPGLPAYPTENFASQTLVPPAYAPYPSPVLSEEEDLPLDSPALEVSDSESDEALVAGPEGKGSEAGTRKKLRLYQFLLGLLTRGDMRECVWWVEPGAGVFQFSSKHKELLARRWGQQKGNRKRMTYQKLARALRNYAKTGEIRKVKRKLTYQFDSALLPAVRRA

Consider CGCGAT, for which the binding signal is 1.02 fold enrichment (6-mer frequency, TF over GST control) with FLI1; 1.07 fold enrichment (6-mer frequency, TF over GST control) with ELK1; 1.09 fold enrichment (6-mer frequency, TF over GST control) with GABPA; 1.09 fold enrichment (6-mer frequency, TF over GST control) with ERG; 1.06 fold enrichment (6-mer frequency, TF over GST control) with ELF1; 1.03 fold enrichment (6-mer frequency, TF over GST control) with SPIB. The binding signal is 1.07 fold enrichment (6-mer frequency, TF over GST control) with ELK3; 1.23 fold enrichment (6-mer frequency, TF over GST control) with HSF1; 1.07 fold enrichment (6-mer frequency, TF over GST control) with ELF4; 1.22 fold enrichment (6-mer frequency, TF over GST control) with ELK4; 1.17 fold enrichment (6-mer frequency, TF over GST control) with ETV2; 1.15 fold enrichment (6-mer frequency, TF over GST control) with ELF3. Besides, the binding signal with ETV1 is 1.08 fold enrichment (6-mer frequency, TF over GST control); with ETV3L, 1.06 fold enrichment (6-mer frequency, TF over GST control); with ETV7 it was 1.05 fold enrichment (6-mer frequency, TF over GST control); with ETV3, 1.08 fold enrichment (6-mer frequency, TF over GST control); with ETV6, 1.05 fold enrichment (6-mer frequency, TF over GST control).
